Our source for the binding signal values is paper PMC11006913.

Substitutions are numbered along the chain they refer to.

What all share (experiment): PBM; 200 nM protein, PBS
Details in all cases: dsDNA, one strand shown

The target of assay [1] is NKX2-5 (Homo sapiens, UniProt P52952 125-210, R139K).
The target of assay [2] is HOXB6 (Homo sapiens, UniProt P17509 132-218, K202E).
Assay [3] addresses T1, NKX2-6 (Homo sapiens, UniProt A6NCS4 118-204).
T1 sequence: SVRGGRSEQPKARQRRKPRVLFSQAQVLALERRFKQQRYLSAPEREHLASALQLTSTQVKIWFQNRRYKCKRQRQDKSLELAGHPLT

Assay [4] addresses T2, NKX2-6 (Homo sapiens, UniProt A6NCS4 118-204, F151L).
T2 sequence: T1 sequence with F34L

Assay [5] addresses NKX2-5 (Homo sapiens, UniProt P52952 125-210).
The target in assay [6] is HOXB6 (Homo sapiens, UniProt P17509 132-218).
Assay [7] concerns the target HOXA7 (Homo sapiens, UniProt P31268 116-202).
The target of assay [8] is HOXA7 (Homo sapiens, UniProt P31268 116-202, W177C).
Assay [9] deals with ALX4 (Homo sapiens, UniProt Q9H161 200-286).
In assay [10] the target is ALX4 (Homo sapiens, UniProt Q9H161 200-286, Q225E).
Assay [11] concerns the target T3, PAX4 (Homo sapiens, UniProt O43316 9-242, R200K).
T3 sequence: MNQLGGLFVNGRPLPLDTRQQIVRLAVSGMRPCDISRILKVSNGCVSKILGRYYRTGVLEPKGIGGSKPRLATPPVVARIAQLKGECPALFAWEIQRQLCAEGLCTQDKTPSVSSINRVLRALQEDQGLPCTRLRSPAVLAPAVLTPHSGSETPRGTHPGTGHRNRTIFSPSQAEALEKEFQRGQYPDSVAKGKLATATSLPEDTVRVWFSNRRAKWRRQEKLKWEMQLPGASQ

Assay [12] addresses T4, PAX4 (Homo sapiens, UniProt O43316 9-242).
T4 sequence: T3 sequence with K192R

Assay [13] has as its target ALX3 (Homo sapiens, UniProt O95076 139-225, N203Q).
The target in assay [14] is T5, PAX4 (Homo sapiens, UniProt O43316 9-242, R200Q).
T5 sequence: T3 sequence with K192Q

Assay [15] addresses T6, PAX4 (Homo sapiens, UniProt O43316 9-242, F177V).
T6 sequence: T3 sequence with F169V, K192R

Assay [16] deals with ALX3 (Homo sapiens, UniProt O95076 139-225).
The target in assay [17] is T7, PAX4 (Homo sapiens, UniProt O43316 9-242, F177Y).
T7 sequence: T3 sequence with F169Y, K192R

Assay [18] concerns the target ALX3 (Homo sapiens, UniProt O95076 139-225, L168Q).
The target of assay [19] is ALX3 (Homo sapiens, UniProt O95076 139-225, L168V).
The target in assay [20] is T8, PAX4 (Homo sapiens, UniProt O43316 9-242, R227W).
T8 sequence: T3 sequence with K192R, R219W

Assay [21] has as its target ALX3 (Homo sapiens, UniProt O95076 139-225, N203S).
Assay [22] has as its target T9, NKX2-6 (Homo sapiens, UniProt A6NCS4 118-204, R150C).
T9 sequence: T1 sequence with R33C

Assay [23] has as its target NKX3-2 (Homo sapiens, UniProt P78367 192-278, P234S).
Assay [24] addresses NKX3-2 (Homo sapiens, UniProt P78367 192-278).
Assay [25] has as its target ALX1 (Homo sapiens, UniProt Q15699 118-204, L144V).
Assay [26] deals with ALX1 (Homo sapiens, UniProt Q15699 118-204, L144R).
In assay [27] the target is ALX1 (Homo sapiens, UniProt Q15699 118-204).
Assay [28] addresses HOXD13 (Homo sapiens, UniProt P35453 263-343, T313R).
Assay [29] concerns the target HOXD13 (Homo sapiens, UniProt P35453 263-343).
Assay [30] deals with HOXD13 (Homo sapiens, UniProt P35453 263-343, T313A).
For assay [31], the target named is MSX2 (Homo sapiens, UniProt P35548 130-214, R199I).
Assay [32] deals with MSX2 (Homo sapiens, UniProt P35548 130-214).
The target of assay [33] is MSX2 (Homo sapiens, UniProt P35548 130-214, F161Y).
For the next assay, the target named is T10, NKX2-4 (Homo sapiens, UniProt Q9H2Z4 175-261, R246Q).
T10 sequence: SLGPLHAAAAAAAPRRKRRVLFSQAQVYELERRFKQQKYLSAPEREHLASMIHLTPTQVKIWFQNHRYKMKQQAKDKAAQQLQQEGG

Chain of NKX2-5 (Homo sapiens, UniProt P52952 125-210, R139K) (P52952 125-210 R139K): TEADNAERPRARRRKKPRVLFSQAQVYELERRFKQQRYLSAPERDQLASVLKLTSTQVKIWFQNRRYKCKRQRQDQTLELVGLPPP
Chain of NKX3-2 (Homo sapiens, UniProt P78367 192-278, P234S) (P78367 192-278 P234S): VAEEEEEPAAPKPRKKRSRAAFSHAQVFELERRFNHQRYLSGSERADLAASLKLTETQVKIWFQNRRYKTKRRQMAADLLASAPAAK
Chain of NKX3-2 (Homo sapiens, UniProt P78367 192-278) (P78367 192-278): as the sequence (P78367 192-278 P234S) above, with S43P counted along it
Chain of NKX2-5 (Homo sapiens, UniProt P52952 125-210) (P52952 125-210): as the sequence (P52952 125-210 R139K) above, with K15R counted along it
Chain of ALX3 (Homo sapiens, UniProt O95076 139-225, N203S) (O95076 139-225 N203S): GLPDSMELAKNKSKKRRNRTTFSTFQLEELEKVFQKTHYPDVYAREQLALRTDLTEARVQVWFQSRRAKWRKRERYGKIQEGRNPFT
Chain of ALX3 (Homo sapiens, UniProt O95076 139-225, N203Q) (O95076 139-225 N203Q): as the sequence (O95076 139-225 N203S) above, with S65Q counted along it
Chain of HOXB6 (Homo sapiens, UniProt P17509 132-218) (P17509 132-218): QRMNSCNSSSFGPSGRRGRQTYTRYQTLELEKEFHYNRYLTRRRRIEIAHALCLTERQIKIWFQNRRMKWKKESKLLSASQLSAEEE
Chain of HOXB6 (Homo sapiens, UniProt P17509 132-218, K202E) (P17509 132-218 K202E): as the sequence (P17509 132-218) above, with K71E counted along it
Chain of MSX2 (Homo sapiens, UniProt P35548 130-214) (P35548 130-214): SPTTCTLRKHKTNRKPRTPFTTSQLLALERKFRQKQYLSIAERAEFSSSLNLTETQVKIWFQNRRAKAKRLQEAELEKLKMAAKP
Chain of ALX3 (Homo sapiens, UniProt O95076 139-225, L168Q) (O95076 139-225 L168Q): as the sequence (O95076 139-225 N203S) above, with L30Q, S65N counted along it
Chain of MSX2 (Homo sapiens, UniProt P35548 130-214, F161Y) (P35548 130-214 F161Y): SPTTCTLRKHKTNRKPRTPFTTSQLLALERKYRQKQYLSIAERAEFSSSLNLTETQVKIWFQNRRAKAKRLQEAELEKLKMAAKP
Chain of HOXA7 (Homo sapiens, UniProt P31268 116-202) (P31268 116-202): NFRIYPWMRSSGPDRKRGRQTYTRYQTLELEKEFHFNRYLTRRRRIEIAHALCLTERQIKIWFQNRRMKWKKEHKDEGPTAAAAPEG
Chain of HOXA7 (Homo sapiens, UniProt P31268 116-202, W177C) (P31268 116-202 W177C): as the sequence (P31268 116-202) above, with W62C counted along it
Chain of ALX3 (Homo sapiens, UniProt O95076 139-225, L168V) (O95076 139-225 L168V): as the sequence (O95076 139-225 N203S) above, with L30V, S65N counted along it
Chain of ALX3 (Homo sapiens, UniProt O95076 139-225) (O95076 139-225): as the sequence (O95076 139-225 N203S) above, with S65N counted along it
Chain of MSX2 (Homo sapiens, UniProt P35548 130-214, R199I) (P35548 130-214 R199I): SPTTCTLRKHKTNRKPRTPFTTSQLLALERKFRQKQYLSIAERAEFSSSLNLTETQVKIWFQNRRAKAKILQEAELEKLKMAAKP
Chain of HOXD13 (Homo sapiens, UniProt P35453 263-343) (P35453 263-343): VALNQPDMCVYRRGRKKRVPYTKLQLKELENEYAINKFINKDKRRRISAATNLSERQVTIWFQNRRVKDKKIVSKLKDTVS
Chain of ALX1 (Homo sapiens, UniProt Q15699 118-204, L144V) (Q15699 118-204 L144V): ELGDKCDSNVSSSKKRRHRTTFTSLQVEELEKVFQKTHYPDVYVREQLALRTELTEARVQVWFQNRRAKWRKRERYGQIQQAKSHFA
Chain of HOXD13 (Homo sapiens, UniProt P35453 263-343, T313A) (P35453 263-343 T313A): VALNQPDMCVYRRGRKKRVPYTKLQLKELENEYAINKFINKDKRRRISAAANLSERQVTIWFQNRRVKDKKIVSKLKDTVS
Chain of ALX4 (Homo sapiens, UniProt Q9H161 200-286) (Q9H161 200-286): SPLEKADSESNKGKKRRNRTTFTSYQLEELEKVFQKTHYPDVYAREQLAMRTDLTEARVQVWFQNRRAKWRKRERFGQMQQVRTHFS
Chain of HOXD13 (Homo sapiens, UniProt P35453 263-343, T313R) (P35453 263-343 T313R): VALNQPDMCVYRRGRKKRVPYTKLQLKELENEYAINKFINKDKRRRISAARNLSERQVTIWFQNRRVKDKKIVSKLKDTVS
Chain of ALX1 (Homo sapiens, UniProt Q15699 118-204, L144R) (Q15699 118-204 L144R): as the sequence (Q15699 118-204 L144V) above, with V27R counted along it
Chain of ALX4 (Homo sapiens, UniProt Q9H161 200-286, Q225E) (Q9H161 200-286 Q225E): as the sequence (Q9H161 200-286) above, with Q26E counted along it
Chain of ALX1 (Homo sapiens, UniProt Q15699 118-204) (Q15699 118-204): as the sequence (Q15699 118-204 L144V) above, with V27L counted along it

In the case of TCACTTAA, the binding signal in the assay with NKX2-5 [1] was 12.2 upbm affinity estimate (log intensity, higher = more binding, comparable within an allelic series); with HOXB6 [2], 9.72 upbm affinity estimate (log intensity, higher = more binding, comparable within an allelic series); with NKX2-6 [3], 13.4 upbm affinity estimate (log intensity, higher = more binding, comparable within an allelic series); with NKX2-6 [4], 10.6 upbm affinity estimate (log intensity, higher = more binding, comparable within an allelic series); with NKX2-5 [5], 12.3 upbm affinity estimate (log intensity, higher = more binding, comparable within an allelic series); in the assay with HOXB6 [6], 10.7 upbm affinity estimate (log intensity, higher = more binding, comparable within an allelic series).
Consider CAGAGCCG, for which the binding signal with NKX2-5 [1] was 8.74 upbm affinity estimate (log intensity, higher = more binding, comparable within an allelic series); with HOXA7 [7], 8.45 upbm affinity estimate (log intensity, higher = more binding, comparable within an allelic series); with HOXB6 [2], 8.99 upbm affinity estimate (log intensity, higher = more binding, comparable within an allelic series); with HOXA7 [8], 8.36 upbm affinity estimate (log intensity, higher = more binding, comparable within an allelic series); in the assay with NKX2-5 [5], 8.8 upbm affinity estimate (log intensity, higher = more binding, comparable within an allelic series); with HOXB6 [6] it was 9 upbm affinity estimate (log intensity, higher = more binding, comparable within an allelic series).
For AGCCGGGG, the binding signal with NKX2-5 [1] is 9.08 upbm affinity estimate (log intensity, higher = more binding, comparable within an allelic series); in the assay with ALX4 [9], 8.22 upbm affinity estimate (log intensity, higher = more binding, comparable within an allelic series); with ALX4 [10], 8.28 upbm affinity estimate (log intensity, higher = more binding, comparable within an allelic series); with NKX2-5 [5], 9.03 upbm affinity estimate (log intensity, higher = more binding, comparable within an allelic series).
Take CCGGACCG: the binding signal was 8.49 upbm affinity estimate (log intensity, higher = more binding, comparable within an allelic series) in the assay with NKX2-5 [1]; 8.43 upbm affinity estimate (log intensity, higher = more binding, comparable within an allelic series) in the assay with HOXA7 [7]; 8.36 upbm affinity estimate (log intensity, higher = more binding, comparable within an allelic series) with HOXA7 [8]; 8.49 upbm affinity estimate (log intensity, higher = more binding, comparable within an allelic series) with NKX2-5 [5].
Turning to GCTGGGCC, the binding signal with NKX2-5 [1] was 8.63 upbm affinity estimate (log intensity, higher = more binding, comparable within an allelic series); with PAX4 [11], 9.06 upbm affinity estimate (log intensity, higher = more binding, comparable within an allelic series); in the assay with PAX4 [12] it was 9.06 upbm affinity estimate (log intensity, higher = more binding, comparable within an allelic series); with ALX3 [13] it was 7.66 upbm affinity estimate (log intensity, higher = more binding, comparable within an allelic series); in the assay with PAX4 [14] it was 9.13 upbm affinity estimate (log intensity, higher = more binding, comparable within an allelic series); with PAX4 [15] it was 8.94 upbm affinity estimate (log intensity, higher = more binding, comparable within an allelic series). Also, the binding signal with ALX3 [16] was 7.62 upbm affinity estimate (log intensity, higher = more binding, comparable within an allelic series); in the assay with PAX4 [17] it was 9.03 upbm affinity estimate (log intensity, higher = more binding, comparable within an allelic series); with ALX3 [18], 7.58 upbm affinity estimate (log intensity, higher = more binding, comparable within an allelic series); in the assay with ALX3 [19], 7.61 upbm affinity estimate (log intensity, higher = more binding, comparable within an allelic series); with PAX4 [20], 9.05 upbm affinity estimate (log intensity, higher = more binding, comparable within an allelic series); with ALX3 [21], 7.64 upbm affinity estimate (log intensity, higher = more binding, comparable within an allelic series). For the same sequence, the binding signal with NKX2-5 [5] was 8.61 upbm affinity estimate (log intensity, higher = more binding, comparable within an allelic series).
For CTGGCCGA, the binding signal with NKX2-5 [1] is 8.94 upbm affinity estimate (log intensity, higher = more binding, comparable within an allelic series); with NKX2-6 [22] it was 9.45 upbm affinity estimate (log intensity, higher = more binding, comparable within an allelic series); with NKX2-5 [5], 8.74 upbm affinity estimate (log intensity, higher = more binding, comparable within an allelic series).
AAGTGCCT: the binding signal with NKX2-5 [1] was 12.4 upbm affinity estimate (log intensity, higher = more binding, comparable within an allelic series); with NKX2-6 [22] it was 11.7 upbm affinity estimate (log intensity, higher = more binding, comparable within an allelic series); in the assay with NKX2-6 [4], 10.8 upbm affinity estimate (log intensity, higher = more binding, comparable within an allelic series); in the assay with NKX3-2 [23] it was 12.5 upbm affinity estimate (log intensity, higher = more binding, comparable within an allelic series); in the assay with NKX2-5 [5] it was 12.3 upbm affinity estimate (log intensity, higher = more binding, comparable within an allelic series); in the assay with NKX3-2 [24] it was 12.6 upbm affinity estimate (log intensity, higher = more binding, comparable within an allelic series).
For CCAGCAGG, the binding signal is 8.6 upbm affinity estimate (log intensity, higher = more binding, comparable within an allelic series) with NKX2-5 [1]; 6.58 upbm affinity estimate (log intensity, higher = more binding, comparable within an allelic series) with ALX1 [25]; 6.51 upbm affinity estimate (log intensity, higher = more binding, comparable within an allelic series) with ALX1 [26]; 6.53 upbm affinity estimate (log intensity, higher = more binding, comparable within an allelic series) with ALX1 [27]; 8.77 upbm affinity estimate (log intensity, higher = more binding, comparable within an allelic series) with NKX2-5 [5].
Turning to CAGGTCGC, the binding signal is 9.22 upbm affinity estimate (log intensity, higher = more binding, comparable within an allelic series) with NKX2-5 [1]; 9.62 upbm affinity estimate (log intensity, higher = more binding, comparable within an allelic series) in the assay with HOXD13 [28]; 9.82 upbm affinity estimate (log intensity, higher = more binding, comparable within an allelic series) with HOXD13 [29]; 9.97 upbm affinity estimate (log intensity, higher = more binding, comparable within an allelic series) with HOXD13 [30]; 9.21 upbm affinity estimate (log intensity, higher = more binding, comparable within an allelic series) with NKX2-5 [5].
Consider CCGACGCA, for which the binding signal was 8.78 upbm affinity estimate (log intensity, higher = more binding, comparable within an allelic series) with NKX2-5 [1]; 9.38 upbm affinity estimate (log intensity, higher = more binding, comparable within an allelic series) in the assay with MSX2 [31]; 7.72 upbm affinity estimate (log intensity, higher = more binding, comparable within an allelic series) with ALX3 [13]; 9.17 upbm affinity estimate (log intensity, higher = more binding, comparable within an allelic series) in the assay with MSX2 [32]; 7.54 upbm affinity estimate (log intensity, higher = more binding, comparable within an allelic series) with ALX3 [16]; 7.69 upbm affinity estimate (log intensity, higher = more binding, comparable within an allelic series) with ALX3 [18]. For the same sequence, the binding signal with ALX3 [19] is 7.71 upbm affinity estimate (log intensity, higher = more binding, comparable within an allelic series); with MSX2 [33], 9.25 upbm affinity estimate (log intensity, higher = more binding, comparable within an allelic series); with ALX3 [21] it was 7.75 upbm affinity estimate (log intensity, higher = more binding, comparable within an allelic series); in the assay with NKX2-5 [5] it was 8.7 upbm affinity estimate (log intensity, higher = more binding, comparable within an allelic series).
On to AGCACTTG, for which the binding signal with NKX2-5 [1] was 12.4 upbm affinity estimate (log intensity, higher = more binding, comparable within an allelic series); in the assay with NKX2-6 [22], 11.6 upbm affinity estimate (log intensity, higher = more binding, comparable within an allelic series); with NKX2-4, 13 upbm affinity estimate (log intensity, higher = more binding, comparable within an allelic series); with NKX2-6 [4], 10.6 upbm affinity estimate (log intensity, higher = more binding, comparable within an allelic series); in the assay with NKX2-5 [5], 12.3 upbm affinity estimate (log intensity, higher = more binding, comparable within an allelic series).
On to ACAATTAC, for which the binding signal with NKX2-5 [1] was 10.9 upbm affinity estimate (log intensity, higher = more binding, comparable within an allelic series); in the assay with MSX2 [31], 12.3 upbm affinity estimate (log intensity, higher = more binding, comparable within an allelic series); with MSX2 [32], 13.5 upbm affinity estimate (log intensity, higher = more binding, comparable within an allelic series); in the assay with MSX2 [33] it was 13.2 upbm affinity estimate (log intensity, higher = more binding, comparable within an allelic series); with NKX2-5 [5], 11 upbm affinity estimate (log intensity, higher = more binding, comparable within an allelic series).
Turning to AAGTGGGC, the binding signal with NKX2-5 [1] is 12.4 upbm affinity estimate (log intensity, higher = more binding, comparable within an allelic series); in the assay with NKX2-6 [22], 11.5 upbm affinity estimate (log intensity, higher = more binding, comparable within an allelic series); with NKX3-2 [23], 12.8 upbm affinity estimate (log intensity, higher = more binding, comparable within an allelic series); with NKX2-5 [5] it was 12.3 upbm affinity estimate (log intensity, higher = more binding, comparable within an allelic series); in the assay with NKX3-2 [24], 12.9 upbm affinity estimate (log intensity, higher = more binding, comparable within an allelic series).
Turning to AAGTGGCC, the binding signal with NKX2-5 [1] was 12.4 upbm affinity estimate (log intensity, higher = more binding, comparable within an allelic series); with NKX2-6 [22], 11.6 upbm affinity estimate (log intensity, higher = more binding, comparable within an allelic series); with NKX2-6 [3] it was 13.3 upbm affinity estimate (log intensity, higher = more binding, comparable within an allelic series); with NKX2-6 [4], 10.5 upbm affinity estimate (log intensity, higher = more binding, comparable within an allelic series); with NKX3-2 [23], 12.9 upbm affinity estimate (log intensity, higher = more binding, comparable within an allelic series); with NKX2-5 [5], 12.4 upbm affinity estimate (log intensity, higher = more binding, comparable within an allelic series). The binding signal in the assay with NKX3-2 [24] is 13.1 upbm affinity estimate (log intensity, higher = more binding, comparable within an allelic series).
